# Data from PubChem BioAssay AID1671192 (National Center for Advancing Translational Sciences (NCATS), 2021).
# Inconclusive results are not listed. Unmarked numbers belong to inactive results. The call rests on the fitted dose curve; in most records, active means well fitted curve in the direction sought with a large enough effect; inconclusive means small, poorly fitted or top-dose-only effect, or another doubt; inactive means no such curve, though single readings can be large or run the other way.
# Target: Polyunsaturated fatty acid lipoxygenase ALOX15 (Homo sapiens) (UniProt P16050)
# Experiment: Counterscreen qHTS for inhibitors of human arachidonate 12S-lipoxygenase (ALOX12): ALOX15 Assay; further: 0% is about no effect
# Conditions: purified ALOX15 enzyme activity; series mostly up to 110 µM; activity change, negative = inhibition: at the top concentration
# Procedure, shortened: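 Xylenol orange–ferric complex formation, read as the 573 nm to 405 nm absorbance ratio, tracks product from 50 uM arachidonic acid turned over for 30 min at RT. Enzyme is 40 nM ALOX15, pH 7.5 HEPES buffer, compound-preincubated 15 min.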
# Sequence of Polyunsaturated fatty acid lipoxygenase ALOX15 (Homo sapiens) (P16050 whole entry, looked up): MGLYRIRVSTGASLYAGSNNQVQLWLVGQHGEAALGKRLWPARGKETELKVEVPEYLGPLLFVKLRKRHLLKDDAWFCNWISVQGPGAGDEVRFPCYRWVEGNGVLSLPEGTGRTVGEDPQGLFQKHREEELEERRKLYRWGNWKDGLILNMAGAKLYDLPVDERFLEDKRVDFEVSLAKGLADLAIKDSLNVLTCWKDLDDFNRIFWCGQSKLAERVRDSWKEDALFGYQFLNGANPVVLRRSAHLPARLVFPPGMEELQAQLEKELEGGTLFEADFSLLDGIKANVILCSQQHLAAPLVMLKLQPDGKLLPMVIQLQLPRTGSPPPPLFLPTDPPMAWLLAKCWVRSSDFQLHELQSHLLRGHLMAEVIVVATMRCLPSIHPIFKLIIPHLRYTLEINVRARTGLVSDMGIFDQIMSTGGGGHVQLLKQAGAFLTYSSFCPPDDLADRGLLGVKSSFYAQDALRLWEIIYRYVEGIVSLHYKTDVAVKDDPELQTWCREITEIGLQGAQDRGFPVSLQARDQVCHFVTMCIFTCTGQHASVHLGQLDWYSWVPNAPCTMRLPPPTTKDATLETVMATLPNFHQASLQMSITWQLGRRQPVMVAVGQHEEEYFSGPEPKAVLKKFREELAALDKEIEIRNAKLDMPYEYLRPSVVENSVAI
row,Structure (SMILES),"activity change, negative = inhibition"
1,CN1CCC(C(=O)N2CCCC3(Cc4ccccc4CN3C(=O)c3ccccc3)C2)CC1 (stereo not drawn),-14.8%
2,COc1cccc(N2C(=O)NC(=NC3CCCC3)C23CCCN([S+](=O)([O-])c2ccccc2)C3)c1 (stereo not drawn),-22.7%
3,COc1cccc(N2C(=O)NC(=NC3CCCCC3)C23CCN(CC2CC2)CC3)c1,-19.5%
4,COc1ccc(N2CC3CCC(C2)N3[S+](C)(=O)[O-])cc1,-3.15% [at 146 µM]
5,O=C1NCc2ccccc2CC12CCCN2CC1=CCCCC1 (stereo not drawn),-8.99% [at 146 µM]
6,O=c1[nH]c(C2CCCN(Cc3ccc(-c4cc(F)cc(F)c4)cc3)C2)nc2ccc(F)cc12 (stereo not drawn),-9.41%
7,O=C(c1ccc2c(c1)OCO2)N1CCCC1c1nnc2n1CCNC2 (stereo not drawn),-14.1%
8,O=C(c1ccncc1)N1CCC(c2nnc3n2CCNC3)CC1,-35.4% [at 146 µM]
9,COc1ccc(CNc2ncnc3c2CN(C2CCCNCC2)C(=O)CN3C)cc1 (stereo not drawn),8.84%
10,C[S+](=O)([O-])N1CC2(CCN(Cc3ccc(Cl)cc3)C2)Cc2ccccc21 (stereo not drawn),-31.4% [at 146 µM]
11,CC(C)OCCCNc1ncnc2c1CN(C1CCNC1)C(=O)CN2C (stereo not drawn),-18%
12,COc1ccccc1-c1cccc(CN)c1,18.8% [at 233 µM]
13,COC[C@@H]1CCCN1c1ncnc2c1CN(C1CCNC1)C(=O)CN2C (stereo partly drawn),0.659%
14,N#Cc1cccnc1-c1cccc(C(=O)O)c1,-10.8% [at 146 µM]
15,Cc1ccc2nc(C3CCCN(Cc4ccccc4)C3)[nH]c(=O)c2c1 (stereo not drawn),2.64% [at 146 µM]
16,CN1CC(=O)N(C2CCNCC2)Cc2c1ncnc2N1CCc2ccccc2C1,-21.4%
17,Cc1ccc(CN2CC3(Cc4ccccc4NC3=O)C2)cc1,67.4% [at 146 µM]
18,COc1ccc(-c2nc(C3CC3)nc3c2CN(C(=O)c2ccccc2F)CC3)cc1,-9.97%
19,COc1ccc(C(=O)N2CCOC3(CCN(C(=O)CN)CC3)C2)cc1,-8.06%

row,Structure (SMILES),"activity change, negative = inhibition"
1,CCN1CCCC2(Cc3ccccc3CN([S+](=O)([O-])c3ccccc3)C2)C1 (stereo not drawn),-25.9%
2,CCNc1ncnc2c1CN(C1CCNC1)C(=O)CN2C (stereo not drawn),-18.4% [at 146 µM]
3,Cc1ccc(-c2cccc(CN)c2)cc1Cl,-12.2% [at 146 µM]
4,O=Cc1ccccc1-c1ccc(OC(F)(F)F)cc1,0.731% [at 233 µM]
5,C[S+](=O)([O-])N1CCC(c2nnc3n2CCNC3)CC1,7.03% [at 146 µM]
6,CC(C)C(=O)N1CCCC2(Cc3ccccc3CN2[S+](=O)([O-])c2ccccc2)C1 (stereo not drawn),-13.4%
7,O=C(Nc1ccccc1)N1CCC(c2nnc3n2CCNC3)CC1,-2.9%
8,CC(=O)N1CCn2cc(C(=O)N3CCOCC3)nc2C1,-15.5% [at 146 µM]
9,COc1ccc(CNc2ncnc3c2CN(C2CCNCC2)C(=O)CN3C)cc1OC,-24.5%
10,O=C1Nc2ccccc2CC12CN(Cc1c[nH]c3ccccc13)C2,-21.2% [at 146 µM]
11,O=C1NCc2ccccc2CC12CCCN2Cc1cccc(O)c1 (stereo not drawn),-11.9% [at 146 µM]
12,COCCNC(=O)c1cc(-c2ccc(OC)cc2)nc2onc(C3CCCN3)c12 (stereo not drawn),-14.5%
13,O=C(c1cc(C2CC2)nc2onc(C3CCCNC3)c12)N1CCC(F)CC1 (stereo not drawn),5.09%
14,Fc1ccc(CN2CC(Oc3ccc4c(c3)OCO4)C2)cc1,6.88% [at 146 µM]
15,COc1ccc(CN2CC3(C2)C(=O)Nc2ccccc23)cc1,-29.7% [at 146 µM]
16,COc1ccc(C(=O)N2Cc3ccccc3CC23CCCN(C(=O)CCCN)C3)cc1 (stereo not drawn),-10.5%
17,Cn1cccc1CN1CCC2(CC1)C(=NC1CCCCC1)NC(=O)N2c1cc(F)cc(F)c1,-4.86%
18,Fc1ccc(CN2CCC3(CC(c4cccc(C(F)(F)F)c4)=NO3)C2)cc1 (stereo not drawn),-0.975%
19,CN1CC(=O)N(C2CCCNC2)Cc2c1ncnc2N1CCSCC1 (stereo not drawn),-29.8%
